Compound activity deposited in PubChem by NMMLSC.
Shown are actives, neighbours in structure and some others; about 3.5% of the full set was active somewhere.
BoNT F protease: BoNT F light chain protease inhibition; Multiplex microsphere protease cleavage assay, flow cytometry; inhibition, % at 10 µM; 360,000 tested, 0.22% active; AID 588497; in the data active means inhibition above about 35%, passing the limit was not always enough; inconclusive means no clear call, values can overlap the other calls; further: plate controls were buffer without enzyme for full effect and enzyme alone for no effect
BoNT-A LC inh2: blocks Botulinum neurotoxin A light chain protease; multiplex microsphere protease substrate cleavage, flow cytometry; inhibition, % at 10 µM; 360,000 tested, 0.17% active; AID 588499; further: plate controls were buffer without enzyme for full effect and enzyme alone for no effect
Anthrax LF inh2: blocks Bacillus anthracis lethal factor protease; 360,000 tested, 0.12% active; P15917; multiplex microsphere protease cleavage assay, LF; inhibition, % at 10 µM; further: plate controls were buffer without enzyme for full effect and enzyme alone for no effect
Target sequence (P15917 whole entry, looked up): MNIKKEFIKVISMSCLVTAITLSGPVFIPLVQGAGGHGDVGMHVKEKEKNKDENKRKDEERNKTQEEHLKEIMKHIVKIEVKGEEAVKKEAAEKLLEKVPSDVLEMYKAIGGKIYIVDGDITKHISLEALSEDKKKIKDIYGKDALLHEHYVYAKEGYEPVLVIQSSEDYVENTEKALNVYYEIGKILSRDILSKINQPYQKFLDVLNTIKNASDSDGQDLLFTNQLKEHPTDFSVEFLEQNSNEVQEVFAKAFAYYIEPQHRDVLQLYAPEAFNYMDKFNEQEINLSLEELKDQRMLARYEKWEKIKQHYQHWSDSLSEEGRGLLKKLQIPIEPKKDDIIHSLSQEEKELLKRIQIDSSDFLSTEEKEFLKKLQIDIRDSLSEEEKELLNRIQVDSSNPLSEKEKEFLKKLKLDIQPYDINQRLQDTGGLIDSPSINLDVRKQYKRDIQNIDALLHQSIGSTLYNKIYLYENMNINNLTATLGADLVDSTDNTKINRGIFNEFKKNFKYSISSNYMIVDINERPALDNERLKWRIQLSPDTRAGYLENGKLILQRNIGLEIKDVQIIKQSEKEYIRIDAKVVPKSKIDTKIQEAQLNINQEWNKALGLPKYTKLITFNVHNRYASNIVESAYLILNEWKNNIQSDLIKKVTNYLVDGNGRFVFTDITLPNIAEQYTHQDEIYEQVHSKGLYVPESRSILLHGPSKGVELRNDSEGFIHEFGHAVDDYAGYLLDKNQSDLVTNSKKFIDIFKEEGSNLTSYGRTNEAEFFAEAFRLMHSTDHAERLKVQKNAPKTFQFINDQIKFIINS
Bead autofluor: flagged as autofluorescent in microsphere protease counterscreen. compound autofluorescence counterscreen, microsphere flow cytometry; active compounds read high. fluorescence intensity (test concentration not listed). 360,000 tested, 3.1% active. AID 624483; in the data active means fluorescence intensity above about 16000; inconclusive means no clear call, values can overlap the other calls
An asterisk follows results filed as active; ? = inconclusive. Unless noted, no stated cut-off is given here; in the data, active means inhibition above about 30%; inconclusive means no clear call, values can overlap the other calls; inactive means below that.

SMILES	BoNT F protease	BoNT-A LC inh2	Anthrax LF inh2	Bead autofluor
COn1c(-c2ccccc2)c(C=O)c2ccccc21	?	-102	-71	37117*
COc1cc(/C=C(\C#N)c2nc3ccc(C)cc3[nH]2)c([N+](=O)[O-])cc1OC	2	3	-6	3421
O=C(Nc1ccc2ccccc2c1)c1nn(C23CC4CC(CC(C4)C2)C3)cc1Br	-6	-2	-3	23799*
Cc1ccc(Cl)cc1NC(=O)[C@@H]1CCC(=O)N1C1OC(=O)c2ccccc21 (stereo partly drawn)	-5	1	5	5706
CC(C)[C@H](NC(=O)N1CC(=O)Nc2ccccc21)C(=O)N1CCC(C(=O)O)CC1	0	0	0	5193
CCn1c(SC/C=C/c2ccccc2)nnc1-c1cnccn1	-4	-1	-4	21032*
CCn1ncc(C2=NOC(C(=O)Nc3cnn(C45CC6CC(CC(C6)C4)C5)c3)C2)c1C (stereo not drawn)	1	2	-1	21886*
CCN(CC)S(=O)(=O)c1cccc(C(=O)Nc2cccnc2)c1	3	?	-8	22467*
CC1CCCN(CC(=O)Nc2ccc(S(=O)(=O)N3CCCCCC3)cc2)C1 (stereo not drawn)	0	1	-3	16175*
Cc1ccc(C)c(C(=O)OCC(=O)NC(=O)NCc2ccccc2)c1	0	0	-4	3528
CCCN(C(=O)c1ccc(OCC(C)C)cc1)c1c(N)n(Cc2ccccc2)c(=O)[nH]c1=O	?	?	-4	?
NC(=O)c1cccn1Cc1ccccc1Cl	2	0	3	22851*
CCCc1nc2oc3c(NCC4CCCO4)ncnc3c2c2c1COC(C)(C)C2 (stereo not drawn)	0	1	1	22258*
COCCCNC(=O)C1C2C=CC3(CN(Cc4ccc(C)cc4)C(=O)C13)O2 (stereo not drawn)	-1	-1	-2	23422*
N#CC1=C(SCC(=O)NCc2ccccc2)NC(=O)CC1c1ccco1 (stereo not drawn)	-5	2	-2	4769
Cc1ncsc1C(=O)Nc1nc2c(s1)CC(C)CC2 (stereo not drawn)	-2	-1	-6	16464*
CCOc1ccc(C(=O)C[n+]2cccc3cc(C)ccc32)cc1	79*	-18	12	25078*
C=CCn1c(SCC(=O)N(C(C)CC)C2CCS(=O)(=O)C2)nc2ccccc2c1=O (stereo not drawn)	-13	-5	-2	?
C/C(Cn1cnc([N+](=O)[O-])n1)=N\NC(=O)c1cccc(F)c1	36*	0	0	4265
CC(=O)c1cccc(NC(=O)c2ccoc2C)c1	-5	-2	-1	3403
COc1cccc(OC)c1OCCCOc1c(OC)cccc1OC	32	0	4	4035
O=C(CCCn1c(SCC(=O)NC2CCCCC2)nc2ccccc2c1=O)NCC1CCCO1 (stereo not drawn)	-1	0	-3	21817*
COc1ccc(Nc2cc(C(=O)NCCCN3CCOCC3)c3ccccc3n2)cc1	-3	-2	-3	6335
CN(C)S(=O)(=O)c1ccc(C(=O)OCC(=O)Nc2ccccc2OC(F)F)cc1	-4	-2	-2	23884*
Cc1ccc(NCC(=O)N/N=C\c2ccc([N+](=O)[O-])o2)cc1	-12	-2	-4	7395
SMILES	BoNT F protease	BoNT-A LC inh2	Anthrax LF inh2	Bead autofluor
O=C(NCCC1=CCCCC1)c1cnc2n(c1=O)CCS2	-3	-3	-9	24855*
CCN(CC)c1c2c(c(C#N)c3nc4ccccc4n13)CCC2	-1	-1	-3	16264*
CCN(CC)c1ccc(C2C(C(=O)OC)=C(C)NC(C)=C2C(=O)OC)cc1	2	1	-3	22496*
O=C(CCS(=O)(=O)Cc1ccccc1)N1CCc2ccccc2C1	2	4	-5	21963*
CCOC(=O)C1CCCN(C(=O)c2ccc(OCC)cc2)C1 (stereo not drawn)	-2	-1	1	24552*
COc1ccccc1NC(=O)CN1CCN(CC(=O)Nc2ccc(OCc3ccccc3)cc2)CC1	-2	0	-6	3801
O=C(Nc1cccc(Cl)c1)Nc1ccccc1C(=O)O	-30	-8	5	8318
Nc1nnnn1CC(=O)OCc1cccc(Br)c1	-2	?	-1	23207*
COc1ccc2cc([C@H](C)C(=O)N(C)Cc3ccccc3N3CCCC3)ccc2c1	-1	-10	-18	21814*
COc1ncnc2c1ncn2CCCN(C)CCc1ccccn1	-9	0	-7	3029
CCN(CC)S(=O)(=O)c1cc(C(=O)Oc2ccccc2OC)ccc1OC	4	1	3	22741*
Cc1cc(C)c2c(CN3CCN(C)CC3)cc(=O)oc2c1	-5	-2	-1	16812*
O=C(COc1ccc(Cl)cc1)Nc1nc(-c2ccc(S(=O)(=O)N3CCOCC3)cc2)cs1	0	?	-2	22761*
CC(=O)Nc1nnc([N+](=O)[O-])s1	-1	0	-5	3640
CCOC(=O)c1c(S(=O)(=O)N2CCC(C)CC2)c(C)n(C)c1C	2	-1	3	5143
CCOC(=O)C1=C(C)NC(SCC(N)=O)=C(C#N)C1c1ccccc1 (stereo not drawn)	-13	-1	-3	7427
CCn1c(C)nc2cc(C(=O)NNC(=O)[C@@H](NC(=O)c3cc(OC)cc(OC)c3)C(C)C)ccc21	2	0	-2	3816
CCn1nnc(C(=O)O)c1C(=O)O	-4	?	-5	16922*
COc1ccc(NC(=O)c2cccc3c2C(=O)c2ccc(-c4cnc(OC)nc4)cc2S3(=O)=O)cc1	6	0	-4	2655
Cc1cc(SCC(=O)Nc2ccc3[nH]c(=O)[nH]c3c2)nc2ccccc12	-2	0	-1	3516
COc1ccc(C(=O)CN(C(=O)c2ccc(Cl)cc2)N2C(=O)C3CCCCC3C2=O)cc1 (stereo not drawn)	38*	?	-21	11113
Cc1ccc(C(=O)NCC(c2ccco2)N2CCCCC2)s1 (stereo not drawn)	0	3	4	9489
CCOc1ccc(NC(=O)c2ccc(F)c(S(=O)(=O)N3CCCC3)c2)cc1	-14	-1	-11	4527
OCCNc1nc(C2CC2)nc2c1nnn2Cc1ccccc1Cl	-2	?	0	23293*
Cn1ccnc1Sc1nnnn1-c1ccccc1	-3	-1	0	20712*
CC(C)Nc1nc(NC(C)C)nc(NS(=O)(=O)c2ccc(N)cc2)n1	17	2	4	?
Cc1cc(-c2nc3cc(F)ccc3s2)ccc1N	-2	0	-7	3274
CC(C)(C)c1cc(NCCCn2ccnc2)n2ncc(-c3ccc(Cl)cc3)c2n1	-10	?	-5	25531*
CCNc1cc(Cl)nc(SC)n1	1	0	1	4648
COCCN(C(=O)COC(=O)CNC(=O)c1ccc(C)cc1)c1c(N)n(Cc2ccccc2)c(=O)[nH]c1=O	-15	-1	-1	3508
